Here are results for 14 molecules from PubChem BioAssay.

One may read the inhibition as the drop in the measured response relative to a control, in per cent.

The source made the active and inactive calls.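 Rule for the calls, unless noted: active = inhibition of the reporter signal at or above 50%; inactive = inhibition below 50%.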

A short description of experiment [1]: inhibitors of TNFa-induced NFkB p65 translocation, primary screen, imaging, HUVEC, MLSMR starter and 10KST1 sets (AID 438;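 active = inhibition above 20% together with a positive visual image hit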;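 note: compound added about 3h40 before a 20 min TNFalpha stimulation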;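 for inhibition: signal is the nuclear over cytoplasmic p65 intensity ratio per well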). The conditions noted are these: HUVEC TNFa-induced p65 nuclear translocation; cell count: measured here: nuclei count (cytotoxicity indicator), at 2.08 µM; inhibition: at 2 µM, stronger effect = higher value, 0% TNFa-plus-vehicle, 100% no-TNFa wells.

Experiment [2] can be described thus: reduction of polyQ htt aggregates in cells – imaging, exon1htt(103Q)mCFP cells, high-content imaging, primary screen (AID 483;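 active = visual image review flags a hit and inhibition of aggregation exceeds 20%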;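 note: compound exposure lasted 3 days before fixation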;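 for nuclei count: percent of the per-plate median nuclei count of sample wells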). The note with it: exon1htt(103Q)mCFP cell line, aggregate imaging, at 2 µM; inhibition of aggregation: stronger effect = higher value; nuclei count: measured here: cell count, toxicity.
Experiment [3] in a line: endothelial E-selectin expression blockers – imaging, HUVEC, immunofluorescence, MLSMR starter and 10KST1 sets, primary screen (AID 487;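 active = visually confirmed hit in the image check and inhibition above 20%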;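 for inhibition: signal is fraction of cell area covered by stained E-selectin grains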;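 for nuclei count: 100% = median nuclei count of all wells on the same plate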). The note with it: HUVEC TNFalpha-induced E-selectin immunofluorescence imaging, at 2 µM; inhibition: stronger effect = higher value; nuclei count: measured here: cell number, toxicity.
The target in experiment [4] is Voltage-gated potassium channel subunit beta-2 (Rattus norvegicus) (UniProt P62483). Kind of experiment: inhibitors of rat Kvbeta2 reductase activity – biochemical, NADPH fluorescence, primary screen (AID 622;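 active = fluorescence slope higher than the sample average by over 3 SD, cut at about -0.22 in these data, passing the limit was not always enough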;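 note: slope of raw intensity against log time taken from 70 to 1610 s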). The note with it: recombinant KvBeta, 4-cyanobenzaldehyde reduction, at 10 µM, stronger effect = higher value.
Experiment [5] shares this target. The experiment can be described thus: enhancers of rat Kvbeta2 NADPH turnover – biochemical, NADPH fluorescence, primary screen (AID 623;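 active = NADPH fluorescence slope more negative than the mean of all samples by about 3 SD, 99.7% confidence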;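 note: fluorescence intensity change per second fitted from 20 to 320 s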). The note with it: Recombinant KvBeta, NADPH fluorescence decrease slope, 10 min; at 10 µM; stronger effect = lower value.
Experiment [6] concerns the target Alpha-2C adrenergic receptor (Homo sapiens) (UniProt P18825). The experiment can be described thus: compounds altering alpha2C-coupled GIRK flux – cell-based, HEK293 alpha2C/GIRK1/2, thallium flux, primary screen (AID 624;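 active = fluorescence slope after compound addition differing from the mean of all screened samples at 99.7% confidence, in either direction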;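 note: slope of fluorescence ratio to pre-addition baseline per second over 15 to 24 s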). The note with it: thallium flux BTC fluorescence, at 10 µM, actives lie on both sides.
Experiment [7] in a line: blockers of RIG-like receptor reporter activation – cell-based, Sendai virus stimulus, luciferase, 10K MLSCN set, TLR/RLR signaling modifier project, primary screen (AID 602276;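 active = inhibition at or above 50% at 10 µM; inactive = inhibition below 50%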;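 note: firefly luciferase from ISG56 promoter only with Renilla not read in this screen; 0% = Sendai virus plus DMSO and 100% = medium plus DMSO without virus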). The conditions noted are these: HEK293 RL24 IRF3 luciferase reporter, at 10 µM, stronger effect = higher value. On the technique in general: In a reporter assay the amount or activity of a reporter protein is the signal.

Experiment [8] can be described thus: TLR3 IRF3 reporter activation blockers – cell-based, poly I:C stimulus, luciferase, 10K MLSCN set, primary screen (AID 602277). The note with it: HEK293-TLR3 RL24 IRF3 luciferase reporter, at 10 µM, stronger effect = higher value.

Sequence of Voltage-gated potassium channel subunit beta-2 (Rattus norvegicus) (P62483 whole entry, looked up): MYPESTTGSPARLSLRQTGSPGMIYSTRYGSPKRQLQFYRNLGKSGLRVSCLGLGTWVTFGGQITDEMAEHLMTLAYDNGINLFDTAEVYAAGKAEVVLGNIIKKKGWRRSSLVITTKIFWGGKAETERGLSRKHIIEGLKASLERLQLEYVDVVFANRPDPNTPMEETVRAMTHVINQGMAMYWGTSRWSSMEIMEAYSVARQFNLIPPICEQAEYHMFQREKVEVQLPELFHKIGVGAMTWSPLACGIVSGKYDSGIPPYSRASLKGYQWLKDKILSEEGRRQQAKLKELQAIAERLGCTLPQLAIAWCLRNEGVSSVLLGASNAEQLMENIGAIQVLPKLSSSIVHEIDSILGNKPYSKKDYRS
Sequence of Alpha-2C adrenergic receptor (Homo sapiens) (P18825 whole entry, looked up): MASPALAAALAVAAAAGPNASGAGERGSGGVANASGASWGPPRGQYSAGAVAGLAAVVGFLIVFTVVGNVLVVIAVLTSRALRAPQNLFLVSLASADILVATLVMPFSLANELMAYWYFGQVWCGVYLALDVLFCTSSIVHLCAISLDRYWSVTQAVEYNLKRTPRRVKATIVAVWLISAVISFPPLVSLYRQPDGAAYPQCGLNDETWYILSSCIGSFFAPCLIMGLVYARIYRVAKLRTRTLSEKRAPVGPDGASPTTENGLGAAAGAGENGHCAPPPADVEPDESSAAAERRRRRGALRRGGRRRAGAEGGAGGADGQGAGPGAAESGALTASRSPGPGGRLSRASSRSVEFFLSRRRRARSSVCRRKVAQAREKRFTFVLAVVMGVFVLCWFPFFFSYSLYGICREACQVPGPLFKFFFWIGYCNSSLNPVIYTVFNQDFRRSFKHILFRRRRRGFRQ

As for `COc1ccccc1-c1nc(SCc2ccccn2)n[nH]1`, the cell count in experiment [1] stood at 509. Also, the inhibition was 8.9% (inactive) in experiment [1], 32.9% (inactive) in experiment [3], -21% (inactive) in experiment [7] and -28.9% (inactive) in experiment [8]. Moreover, the inhibition of aggregation in experiment [2] is 2.6% (inactive). The nuclei count was found to be 99.6% in experiment [2] and 96.4% in experiment [3]. Further, the fluorescence slope in experiment [4] is -0.605 (inactive). Besides, in experiment [5], the NADPH fluorescence slope is -2.8e-05 (inactive). Further, the slope in experiment [6] was 0.0058 (inactive).

On to `COc1cccc(C2CC(c3ccccc3)n3ncnc3N2)c1` (centres undefined), for which, in experiment [1], the cell count is 564. Also, the inhibition was 4.1% (inactive) in experiment [1], 17.4% (inactive) in experiment [3], 5.93% (inactive) in experiment [7] and 33.2% (inactive) in experiment [8]. For the same molecule, in experiment [2], the inhibition of aggregation was -12% (inactive). Further, the nuclei count turned out to be 90.7% in experiment [2] and 82% in experiment [3]. Also, the fluorescence slope in experiment [4] is -0.6 (inactive). Moreover, in experiment [5], the NADPH fluorescence slope is -2.8e-05 (inactive). The slope in experiment [6] is 0.00718 (inactive).

With `O=C1c2ccccc2C(=O)N1CCCn1nnc(-c2ccc(N3CCOCC3)cc2)n1`, the cell count in experiment [1] worked out at 319. Besides, the inhibition in experiment [1] is -8.2% (inactive); in experiment [3], -80.5% (inactive); in experiment [7] it was 15.2% (inactive); in experiment [8], 21.3% (inactive). Further, the inhibition of aggregation in experiment [2] is 28% (inactive). The values for the nuclei count in experiment [2] and in experiment [3] were 111% and 109%, respectively. In addition, the fluorescence slope in experiment [4] is -0.619 (inactive). In addition, in experiment [5], the NADPH fluorescence slope is -1.3e-05 (inactive). The slope in experiment [6] is 0.00347 (inactive).

As to `O=C(NCc1ccccc1)N[C@@H](Cc1ccccc1)C(=O)O`, in experiment [1], the cell count came to 666. The inhibition in experiment [1] was 6.9% (inactive); in experiment [3], 4.5% (inactive); in experiment [7], 10.6% (inactive); in experiment [8], 33.8% (inactive). Further, the inhibition of aggregation in experiment [2] was -0.3% (inactive). In addition, the values for the nuclei count in experiment [2] and in experiment [3] were 116% and 111%, respectively. Besides, the fluorescence slope in experiment [4] is -0.43 (inactive). Moreover, the NADPH fluorescence slope in experiment [5] was -4.1e-05 (inactive). The slope in experiment [6] was 0.00384 (inactive).

Take `O=C1NCC(COCc2ccccc2)O1` (centres undefined): the cell count in experiment [1] came to 432. Moreover, the inhibition in experiment [1] was -3% (inactive); in experiment [3] it was 25.1% (inactive); in experiment [7] it was 8.89% (inactive); in experiment [8], 21% (inactive). For the same molecule, the inhibition of aggregation in experiment [2] is 21% (inactive). The nuclei count in experiment [2] was found to be 87.4%; in experiment [3], 102%. Further, the fluorescence slope in experiment [4] is -0.496 (inactive). Further, in experiment [5], the NADPH fluorescence slope is -5.3e-05 (inactive). Also, in experiment [6], the slope was 0.00525 (inactive).

For `Cn1c(=O)c2c(nc(NCC3CCCO3)n2C)n(C)c1=O` (centres undefined), in experiment [1], the cell count is 314. The inhibition was 0.2% (inactive) in experiment [1], -102% (inactive) in experiment [3], 6.21% (inactive) in experiment [7] and 6.02% (inactive) in experiment [8]. For the same molecule, in experiment [2], the inhibition of aggregation was -10.3% (inactive). For the same molecule, the nuclei count in experiment [2] came to 108%; in experiment [3], 122%. For the same molecule, the fluorescence slope in experiment [4] is -0.609 (inactive). Also, the NADPH fluorescence slope in experiment [5] is -1.6e-05 (inactive). For the same molecule, the slope in experiment [6] is 0.00331 (inactive).

As to `CCOC(=O)CSc1nc2cc(C(=O)N3CCC(C(N)=O)CC3)ccc2c(=O)n1-c1ccccc1`, the cell count in experiment [1] is 391. The inhibition in experiment [1] is 4.8% (inactive); in experiment [3] it was -26.1% (inactive); in experiment [7], 10.8% (inactive); in experiment [8], 9.87% (inactive). In experiment [2], the inhibition of aggregation is -5.8% (inactive). Also, the nuclei count is 93.5% in experiment [2] and 95.3% in experiment [3]. Besides, the fluorescence slope in experiment [4] was -0.37 (inactive). For the same molecule, in experiment [5], the NADPH fluorescence slope was -5.8e-05 (inactive). Also, in experiment [6], the slope was 0.00452 (inactive).

Regarding `O=C1c2ccccc2C(Nc2ccc3nc(-c4cccnc4)[nH]c3c2)N1Cc1ccco1` (centres undefined), in experiment [1], the cell count worked out at 493. The inhibition was -9.4% (inactive) in experiment [1], -24.3% (inactive) in experiment [3], -7.53% (inactive) in experiment [7] and -13.9% (inactive) in experiment [8]. Also, in experiment [2], the inhibition of aggregation is 23.2% (inactive). The nuclei count in experiment [2] came to 90%; in experiment [3], 93.2%. In addition, the fluorescence slope in experiment [4] was -0.58 (inactive). For the same molecule, the NADPH fluorescence slope in experiment [5] is -3.1e-06 (inactive). The slope in experiment [6] was 0.00653 (inactive).

As for `Cc1cc2c(=O)n(Cc3ccco3)c(SCC(=O)NCc3ccco3)nc2s1`, the cell count in experiment [1] amounted to 502. Further, the inhibition in experiment [1] was 3.1% (inactive); in experiment [3], -50% (inactive); in experiment [7] it was 14.9% (inactive); in experiment [8], 17.7% (inactive). Besides, the inhibition of aggregation in experiment [2] was 3.2% (inactive). In addition, the nuclei count was 84% in experiment [2] and 82.5% in experiment [3]. Also, the fluorescence slope in experiment [4] was -0.393 (inactive). Moreover, the NADPH fluorescence slope in experiment [5] was 1.9e-05 (inactive). In addition, in experiment [6], the slope was 0.00738 (inactive).

Turning to `O=C(NCc1ccccc1)C1CCN(S(=O)(=O)N2CCCCCC2)CC1`, the cell count in experiment [1] is 639. The inhibition in experiment [1] is 0% (inactive); in experiment [3], -19.7% (inactive); in experiment [7], -9.73% (inactive); in experiment [8], -4.63% (inactive). For the same molecule, in experiment [2], the inhibition of aggregation was -6.3% (inactive). The nuclei count in experiment [2] stood at 106%; in experiment [3], 112%. In addition, the fluorescence slope in experiment [4] was -0.473 (inactive). Moreover, the NADPH fluorescence slope in experiment [5] was 5.6e-05 (inactive). For the same molecule, in experiment [6], the slope was 0.00906 (inactive).

Consider `CCCOc1cccc(NC(=O)c2c(-c3ccccc3)noc2C)c1`, for which, in experiment [1], the cell count was 515. Further, the inhibition was 2% (inactive) in experiment [1], -32% (inactive) in experiment [3], 12.6% (inactive) in experiment [7] and 18% (inactive) in experiment [8]. Further, the inhibition of aggregation in experiment [2] was 7.5% (inactive). Besides, the nuclei count was 92.7% in experiment [2] and 116% in experiment [3]. In experiment [4], the fluorescence slope was -0.534 (inactive). Besides, the NADPH fluorescence slope in experiment [5] is 5.8e-06 (inactive). In addition, the slope in experiment [6] is 0.00598 (inactive).

For `O=C(Cn1ncc2c(=O)oc3ccccc3c21)Nc1nc2ccccc2s1`, in experiment [1], the cell count is 313. For the same molecule, the inhibition in experiment [1] is -0.7% (inactive); in experiment [3], -282% (inactive); in experiment [7], 15.6% (inactive); in experiment [8], 17% (inactive). The inhibition of aggregation in experiment [2] is 1.3% (inactive). Moreover, the nuclei count in experiment [2] stood at 96.3%; in experiment [3], 90.7%. For the same molecule, the fluorescence slope in experiment [4] is -0.537 (inactive). The NADPH fluorescence slope in experiment [5] is -8.1e-05 (inactive). In addition, in experiment [6], the slope was 0.00615 (inactive).

On to `CC(=O)Nc1sc2c(c1C#N)CCCCC2`, for which, in experiment [1], the cell count amounted to 349. In addition, the inhibition in experiment [1] was 0.8% (inactive); in experiment [3], -76.6% (inactive); in experiment [7], -1.89% (inactive); in experiment [8], -4.1% (inactive). Moreover, the inhibition of aggregation in experiment [2] was 12.1% (inactive). Moreover, the nuclei count amounted to 78.3% in experiment [2] and 115% in experiment [3]. The fluorescence slope in experiment [4] was -0.396 (inactive). In experiment [5], the NADPH fluorescence slope is -5.5e-05 (inactive). Further, the slope in experiment [6] was 0.00723 (inactive).

As to `CCN1CCN(Cc2ccc(NC(=O)Nc3ccccc3)cc2)CC1`, the cell count in experiment [1] was determined as 552. Further, the inhibition was -7.5% (inactive) in experiment [1], -49.1% (inactive) in experiment [3], 10.6% (inactive) in experiment [7] and -14.4% (inactive) in experiment [8]. Moreover, the inhibition of aggregation in experiment [2] is -20.2% (inactive). The nuclei count is 56.6% in experiment [2] and 102% in experiment [3]. Besides, in experiment [4], the fluorescence slope is -0.605 (inactive). The NADPH fluorescence slope in experiment [5] was -1.7e-05 (inactive). In addition, the slope in experiment [6] is 0.00679 (inactive).
